The values that follow come from PubChem BioAssay AID589 (National Center for Advancing Translational Sciences (NCATS), 2007).

The structures appear in SMILES notation. The campaign covered roughly 59,000 compounds. About 6,200 (11%) were called active. Another 9% or so got no clear call; they are omitted. Cut-off read from the data, not from the text of the source: active = max dye-equivalent concentration above about 10 nM; inconclusive = mostly about 1.1 nM to 9.6 nM; inactive = weaker than that. The full list was thinned out, with actives kept by preference.

A short description of this experiment: qHTS Assay for Spectroscopic Profiling in 4-MU Spectral Region. Conditions: compound autofluorescence, 340/450 nm, 4-MU equivalents; hits give high values. In outline:
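Intrinsic fluorescence at 340/450 nm (ex/em) was read after 15 min at room temperature in pH 8.0, 100 mM Tris. Each compound concentration expressed as 4-MU-equivalent concentration from a six-point 4-MU standard series on each plate.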
On to `COc1ccc(C(=O)n2nc(-c3ccc(Cl)cc3)nc2N)cc1OC`, for which the max dye-equivalent concentration result is “inactive”.

For `Cn1c(=O)cc(OCCCC(=O)N2CCN(c3ccccn3)CC2)c2ccccc21`, the max dye-equivalent concentration result was “inactive”.

In the case of `O=C(COc1ccccc1F)NC1CC1`, the max dye-equivalent concentration entry is “inactive”. For `Cc1cc(C)c2nc3c(c([C@H](O)[C@@H]4CCCCN4)c2c1)CC/C3=C/c1ccc(Cl)cc1`, the max dye-equivalent concentration entry is “inactive”. `Cc1cc(C)c2c(c1)c(C)cc1nnc(SCC(=O)NCc3ccco3)n12`: the max dye-equivalent concentration result was “inactive”. Consider `COc1ccc(C2CC(c3ccc(C)cc3)Nc3nc(N)nn32)cc1` (stereo unspecified), for which the max dye-equivalent concentration is 2500 nM (active). Turning to `COc1cccc(C(=O)Nc2c3c(nn2-c2cccc(C)c2C)CS(=O)(=O)C3)c1OC`, the max dye-equivalent concentration result was “inactive”. The value for `CC(C)(C)NCC[C@@H](O)c1cc(C(F)(F)F)nc2c(C(F)(F)F)cccc12` was “inactive”; that for `COc1ccc2oc(C)c(NC(C)=O)c2c1` was “inactive”. As to `CC(C)OCCCNc1ncnc2c1[nH]c1ccc(F)cc12`, the max dye-equivalent concentration was 12 nM (active). The value for `Cc1cc(NC(=O)CN2CCC(O)(c3cccc(F)c3)CC2)no1` was “inactive”. In the case of `CN(CCc1ccccn1)S(=O)(=O)c1ccc2c3c(cccc13)C(=O)N2`, the max dye-equivalent concentration is 790 nM (active). In the case of `COCCn1c(C)cc(C(=O)CSc2ncnc3sc4c(c23)CCC4)c1C`, the max dye-equivalent concentration result was “inactive”. The value for `Cc1ccccc1OCCC(=O)Nc1c(C)n(C)n(-c2ccccc2)c1=O` was “inactive”.

For the compound `CCCC(=O)Nc1ccc(Cl)c(NC(=O)c2ccc(Br)o2)c1`, the max dye-equivalent concentration result was “inactive”. The value for `CC(C)c1cc(CN(C)C)c(O)c(C(C)(C)C)c1` was “inactive”; that for `Cc1ccccc1CSc1nnc(-c2cccnc2)n1N` was “inactive”. The value for `Cc1occc1C(=O)Nc1cccc(Cn2cccn2)c1` was “inactive”; that for `O=C(c1ccc2c(c1)OCCO2)C1CCN(S(=O)(=O)c2cccc(F)c2)CC1` was 12 nM (active); that for `CCOCCCN1C(=O)CN(C2CCCCC2)C(=O)C1c1ccc(OCC)c(OC)c1` (stereo unspecified) was “inactive”. In the case of `O=C(O)CSCNC(=O)CC12CC3CC(CC(C3)C1)C2`, the max dye-equivalent concentration entry was “inactive”. The value for `O=C1CCC(C(=O)Nc2ccc(OC(F)F)cc2)N1` (stereo unspecified) was 18 nM (active); that for `O=C(CCc1ccccc1)Nc1cccc(-c2nnc(-c3ccco3)o2)c1` was “inactive”; that for `CCc1nnc(NC(=O)CSc2nnc(Cc3ccccc3)n2-c2ccc(OC)cc2)s1` was “inactive”. Turning to `CC(=O)c1sc2nc(SCC(=O)N3CCCCC3)[nH]c(=O)c2c1C`, the max dye-equivalent concentration entry was “inactive”. The value for `CC1CCCCC1NC(=O)CSc1nnc(N)s1` (stereo unspecified) was “inactive”; that for `CCOC(=O)N1CCN(C(=O)CSc2nnc(-c3c[nH]c4ccccc34)n2CCOC)CC1` was “inactive”. The value for `O=c1[nH]c(=O)c2nc3ccccc3nc2[nH]1` was 210 nM (active); that for `Cc1ccc(Cn2c(C)nc3c(c2=O)c2nc4ccccc4nc2n3Cc2ccco2)cc1` was 760 nM (active). As for `Clc1ccc(Cc2nn3c(-c4ccncc4)nnc3s2)cc1`, the entry is “inactive”; as for `CCn1c(NCCc2ccc(OC)c(OC)c2)nc2c1c(=O)n(C)c(=O)n2C`, “inactive”. In the case of `O=C(NCc1ccco1)c1cc2sccc2n1Cc1ccc(F)cc1`, the max dye-equivalent concentration result was “inactive”. As for `c1ccc2c(Nc3ccncc3)nc(-c3ccoc3)nc2c1`, the max dye-equivalent concentration entry was “inactive”. The value for `Cc1ccc(Oc2ccc(N)cc2)cc1` was “inactive”; that for `Cc1ccc(-c2nc(COC(=O)c3c(C)noc3C)cs2)cc1` was “inactive”. The value for `COc1ccc(OCc2cccc(C(=O)N3CCCC3)c2)cc1` was 19 nM (active); that for `C=CCSc1nc2ccccc2[nH]1` was “inactive”; that for `O=C(Nc1cccc(-c2nnc(-c3ccccc3)o2)c1)C1CCCO1` (stereo unspecified) was “inactive”. As to `CCN(CC)C(=O)CSc1nnc(-c2cnccn2)n1-c1ccc(C)cc1`, the max dye-equivalent concentration entry was “inactive”. The value for `C=CCn1c(C)cc(C(=O)CN2C(=O)c3ccccc3C2=O)c1C` was “inactive”; that for `CCn1c(=N)c(C(=O)NCCCOC)cc2c(=O)n3cccc(C)c3nc21` was 12000 nM (active). As for `O=C(CSc1nc(-c2ccco2)cc(C(F)(F)F)n1)N1CCc2ccccc2C1`, the entry is “inactive”; as for `Cc1ccc(S(=O)(=O)N2CCC(C(=O)OCC(=O)N3CC(=O)Nc4ccccc43)CC2)cc1`, “inactive”.

As to `c1ccc(-n2nnnc2N2CCOCC2)cc1`, the max dye-equivalent concentration result was “inactive”.

Take `COc1ccc(OCC(=O)OCCN(C)C)cc1`: the max dye-equivalent concentration entry is “inactive”. `CC(C)(C)c1cc(CN2CCN(CCC#N)CC2)cc(C(C)(C)C)c1O`: the max dye-equivalent concentration result was “inactive”. As for `O=C(CNS(=O)(=O)c1cccc(C(F)(F)F)c1)Nc1ccccc1F`, the entry is “inactive”; as for `Cc1cc(C)cc(N(C(C)C(=O)Nc2c(C)n(C)n(-c3ccccc3)c2=O)S(C)(=O)=O)c1` (stereo unspecified), “inactive”; as for `Cn1c(Cc2csc(N)n2)nnc1SC/C=C/c1ccccc1`, “inactive”.

Consider `CC12CCC(C(=O)N3CCN(c4ncccn4)CC3)(c3nc4ccccc4nc31)C2(C)C` (stereo unspecified), for which the max dye-equivalent concentration result is “inactive”. For the compound `CCn1cc(C(=O)NCc2ccc3c(c2)OCO3)c2cc(OC)c(OC)cc2c1=O`, the max dye-equivalent concentration result was “inactive”.

On to `COC(=O)c1ccccc1NC(=O)CN(Cc1ccccc1)S(C)(=O)=O`, for which the max dye-equivalent concentration entry was “inactive”. Take `CCN(CC(=O)Nc1ccc2c(c1)OCCO2)Cc1cc(=O)oc2cc(C)c(C)cc12`: the max dye-equivalent concentration result was “inactive”.

As for `CCC(=O)Nc1ccc(C(=O)Nc2ccc3c(c2)C(=O)N(CC2CCCO2)C3=O)cc1` (stereo unspecified), the max dye-equivalent concentration is 120 nM (active).

On to `COc1cc(OC)cc(C(=O)NCCSCc2ccco2)c1`, for which the max dye-equivalent concentration result was “inactive”. The value for `CCOC(=O)N1CCN(CC(=O)c2c(C)[nH]c3ccccc23)CC1` was “inactive”.
